From PubChem BioAssay (NCI)
Compounds without any hit were thinned out: in the full panel of roughly 83,000, 20% have a hit.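 Cell lines were cultured in 96-well plates, exposed to a single compound concentration, and assessed for percent growth 48 hours later.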 A number with no mark means an inactive call. Calls of active or inactive are those of the source. How the source made its calls: active means growth percent below 10; inactive means the rest.

Legend:
Assay in all cases: NCI-60 one-dose screen, 48 h (100 = growth as untreated, 0 = no growth, -100 = all killed)
Conditions in all cases: 10 µM unless noted
SK-MEL-2 melanoma = test system: SK-MEL-2 melanoma
EKVX NSCLC = test system: EKVX NSCLC
SN12C renal = test system: SN12C renal
UO-31 renal = test system: UO-31 renal
TK-10 renal = test system: TK-10 renal
CAKI-1 renal = test system: CAKI-1 renal
A498 renal = test system: A498 renal
CCRF-CEM leukemia = test system: CCRF-CEM leukemia
ACHN renal = test system: ACHN renal
MOLT-4 leukemia = test system: MOLT-4 leukemia

Compound	growth (SK-MEL-2 melanoma)	growth (EKVX NSCLC)	growth (SN12C renal)	growth (UO-31 renal)	growth (TK-10 renal)	growth (CAKI-1 renal)	growth (A498 renal)	growth (CCRF-CEM leukemia)	growth (ACHN renal) [%]	growth (MOLT-4 leukemia)
N[C@@H](CCCCNCC(=O)O)C(=O)O	115%	96.9%	101%	91%	98.1%	96.9%	85.4%	109%		
CCCCCCCC/C=C\CCCCCCCCOc1ccccc1CC(=O)NCC[N+](C)(C)C	96.4%	83.4%	67.5%	79.6%	9.37% (active)	50.7%	100%		68.2	77.3%
COc1ccc(C2CC(c3cccc(OC)c3)=NN2C(=O)c2cc(OC)c(OC)c(OC)c2)cc1 (stereo not given)	35.9%	46.5%	39.6%	27.4%	36.8%	23.6%	-0.548% (active)	8.7% (active)		9.31% (active)
CC1(C)OC2C(CO[Si](C)(C)C(C)(C)C)OC(n3c(I)c(C#C[Si](C)(C)C)c(=O)[nH]c3=O)C2O1 (stereo not given)	82.1%	109%	85.7%	86.6%	109%	-8.73% (active)	102%		107	13.4%
COc1ccc(C(=O)COc2ccc(/C=C3\Oc4ccccc4C3=O)cc2)cc1	103%	99%	97.2%	-44.4% (active)	136%	91%	106%			81.7%
NC1=NCc2nc3ccccc3c(=O)n2C1	92.8%	107%	98%	70.1%	106%	92.7%	110%			91.2%
N#Cc1c(-c2cccc(Cl)c2)cc(-c2cccc(F)c2)[nH]c1=O	102%	95.1%	91.1%	80.7%	94%	89.6%	59.4%			
C=C(C)[C@@H]1CC=C2c3sc(-c4ccc(C)cc4)nc3C[C@@H](C)[C@]2(C)C1	105%	95.1%	98.8%	78%	113%	90.6%	106%	99.4%		98%
O=Cc1ccc(O)c2ncccc12	71.2%	66.1%	35.2%	34.8%	94%	48.6%	106%	-40.7% (active)		
COc1ccc(C(=NN=C(N)N)c2ccc(OC)cc2)cc1	32.3%	81.9%	49.9%	62.4%	40.1%	73.4%	66.7%	60%		40%
COc1ccc2oc3c(C)c4c(c(C)c3c2c1)C(=O)N(Cc1ccccc1)C4=O	105%	92.9%	89.8%	80.7%	120%	81.1%	109%			106%
COc1cccc(-c2nc3sccn3c2-c2ccnc(NCCNS(=O)(=O)c3cccc(F)c3)c2)c1	40.8%	38.5%	27.6%	6.44% (active)	51.4%	21.3%	36.6%	16.5%		20.2%
O=C(N/N=C/C=C/c1ccc([N+](=O)[O-])o1)c1cc2ccccc2cc1O	-44.6% (active)	-15.9% (active)	-10.7% (active)	-71.9% (active)	2.31% (active)	12.7%	-82.4% (active)	5.15% (active)		4.89% (active)
COc1cc(-c2n/c(=C\c3c(O)[nH]c4ccc(Cl)cc34)cc3c2=Nc2ccccc2-3)cc(OC)c1OC	36%	38.6%	-27.5% (active)	-54.3% (active)	-7.12% (active)	13.2%	52.4%			10.2%
CCCCCCCCCCCCCCCCCC1=NCCN1CCOC1=C(Cl)C(=O)c2ccccc2C1=O	85.3%	86.7%	78.9%	42.6%	78.9%	8.77% (active)	99.7%	57%		71.7%
N#Cc1c(N2CCNCC2)nc2sc3cc(Cl)c(Cl)cc3n2c1=N	112%	98.8%	93.2%	80.8%	141%	101%	115%			70.4%
O=C(NCCCNc1cc(-c2cn(-c3ccccc3)nc2-c2cccc(O)c2)ccn1)c1ccccc1	26.8%	47.6%	61.1%	22.6%	67.3%	37.3%	31.1%	36.6%		
COc1cc(/C=N/NC(=O)Cn2c(C(C)C)nc3ccccc32)ccc1O	105%	103%	94.7%	84.5%	106%	91.8%	81.9%	94.5%		93.6%
COc1ccc(-c2nc(SCCC(C)C)nc(N/N=C\c3cccc(Cl)c3)c2C#N)cc1	98.3%	77.3%	41.9%	48.9%	47.1%	61%	42.5%	50%		74.7%
COc1ccc(C(=O)/C=C/c2c(C(F)(F)F)nc3sccn23)cc1OC	80.4%	37.1%	29%	61.1%	58.1%	2.75% (active)	94.7%			-16.6% (active)
O=C(O)c1ccc2c(c1Cl)C(=O)c1ccccc1C2=O	70.2%	20.9%	98.8%	93.2%	130%	89.4%	111%			78.1%
COc1ccc(C(=O)Nn2c(NCC(=O)N3c4ccccc4Sc4ccccc43)nnc2-c2ccc(O)cc2)cc1	108%	108%	94.7%	98.1%	109%	107%	90.2%		103	110%
Cc1ccc2nc(NC(=O)CSc3nc(Nc4ccc([N+](=O)[O-])cc4)c(C#N)c(-c4ccccc4)n3)sc2c1	104%	91.1%	97.9%	78.8%	101%	87.9%	116%			97.8%
COc1cccc(-c2nn(-c3ccccc3)cc2-c2ccnc(NCCCNC(=O)c3cccc(C(F)(F)F)c3)c2)c1	33.4%	48.9%	45.5%	10.9%	26.9%	51.4%	43.6%	21.5%		
C[C@H]1[C@H]2[C@H]3CC[C@@H]4[C@@]5(C)C/C(=C/c6ccco6)C(=O)C(C)(C)[C@@H]5CC[C@@]4(C)[C@]3(C)CC[C@]23CO[C@]1(C)[C@@H](C(=O)/C=C\c1ccco1)C3	65.6%	107%	90.4%	71.5%	103%	69%	123%		68.4	100%
Cc1ccc(C2SCC(=O)N2Cc2ccccc2)cc1 (stereo not given)	100%	89.5%	94.8%	83.8%	99.5%	84.4%	109%	79.2%		84%
O=C1Nc2ccccc2/C1=C/c1cn(C(=O)c2c(Cl)cccc2Cl)c2ccccc12	39.9%	81.5%	56.1%	50.7%	90.7%	18.7%	52.5%	70.5%		43.9%
COc1cccc(-c2nn(-c3ccccc3)cc2-c2ccnc(NCCNC(=O)Nc3ccc(Cl)c(Cl)c3)c2)c1	-12.1% (active)	46.3%	11.5%	-13.1% (active)	40.2%	24.5%	-9.43% (active)	8.1% (active)		
Nc1n[nH]c(-c2cc(Cl)ccc2O)c1-c1ccccc1	75.9%	72.6%	86.5%	61.9%	106%	79.7%	101%	85.2%		72.7%
Cc1ccc2nc(NC(=O)CSc3nc(-c4ccccc4)c(C#N)c(=O)n3Cc3ccccc3)sc2c1	85.7%	90.2%	92%	67.4%	119%	69%	85.7%		92.6	93.8%
